Test results published in PubChem BioAssay.
Active and inactive are the calls of the source.

What was measured:
[1] = binders of probe aFSTL3 on microarray, primary screen, stem cell growth factor project, biochemical, small-molecule microarray, fluorescence 635/667 (AID 1064); details: higher = more signal;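 also: measures binding of the biotinylated anti-FSTL3 antibody to printed compounds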
[2] = binders from COS7 lysate, DM2A8 probe, primary screen, torsin A project, cell lysate, small-molecule microarray, fluorescence 635/667 (AID 1065); details: higher = more signal, COS7 lysate expressing mutant human TOR1A
[3] = binders of probe aFGF2 on microarray, primary screen, stem cell growth factor project, biochemical, small-molecule microarray, fluorescence 635/667 (AID 1067); details: higher = more signal;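 also: measures binding of biotinylated aFGF2 protein to printed compounds on slides; z-score merges feature fluorescence and signal-to-noise across triplicate slides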
[4] = binders of probe aFGF10 on microarray, primary screen, stem cell growth factor project, biochemical, small-molecule microarray, fluorescence 635/667 (AID 1071); details: higher = more signal;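 also: score merges 667 nm spot intensity and signal to noise from triplicate slides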
[5] = target: Neurogenic locus notch homolog protein 2 (Homo sapiens) (UniProt Q04721); assay: Notch2 binders on small-molecule microarrays, primary screen, biochemical, small-molecule microarray, 635 nm fluorescence, stem cell growth factors (AID 1073); details: Notch2 binding, higher = more signal
[6] = target: Pro-neuregulin-1, membrane-bound isoform (Homo sapiens) (UniProt Q02297); assay: NRG1 binders on small-molecule microarrays, primary screen, psychiatric disease protein project, biochemical, small-molecule microarray, fluorescence 635/667 (AID 1075); details: NRG1 binding, 635 nm fluorescence, higher = more signal;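 also: score combines 667 nm spot fluorescence with signal to noise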
[7] = test system: Neuregulin-1 EGF-like domain; assay: binders of neuregulin-1 EGF-like domain, primary screen, biochemical, small-molecule microarray, 635 nm fluorescence (AID 1081); details: small-molecule microarray binding, higher = more signal;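 also: binding of the protein to compounds printed on small-molecule microarray slides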
[8] = FRG1 promoter luciferase signal modulators, primary screen, FRG1 inhibition for FSHD, cell-based, C2C12 myotubes, firefly/Renilla luciferase, luminescence (AID 1084); details: higher = more signal, called active from +8 up or from −8 down
[9] = binders of probe aFST on microarray, primary screen, stem cell growth factor project, biochemical, small-molecule microarray, fluorescence 635/667 (AID 1086); details: higher = more signal;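 also: score merges 667 nm fluorescence with signal-to-noise of each printed compound spot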
[10] = binders of probe aHhip on microarray, primary screen, stem cell growth factor project, biochemical, small-molecule microarray, fluorescence 635/667 (AID 1087); details: higher = more signal;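 also: score merges spot fluorescence at 667nm with spot signal to noise ratio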
[11] = test system: PRMT1 (protein arginine N-methyltransferase 1); assay: PRMT1 binders on small-molecule microarrays, primary screen, biochemical, small-molecule microarray, 635 nm fluorescence (AID 1088); details: small-molecule microarray binding, higher = more signal;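 also: binding of Prmt1 protein to compounds spotted on small-molecule microarray slides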
[12] = yeast growth modulation, basal conditions, primary screen, YJM789 clinical isolate, OD600, 24 h (AID 1089);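 also: growth of clinical yeast isolate S. cerevisiae YJM 789 seeded 1000 cells per well; test concentration not given here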; details: S. cerevisiae YJM789 growth, higher = more signal, called active from +8 up or from −8 down
[13] = fission yeast growth modulation, primary screen, strain 972, OD600, 24 h, no modulator (AID 1090);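 also: basal condition with compound alone and no growth modifier present; test concentration not given here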; details: S. pombe 972 growth, higher = more signal, called active from +8 up or from −8 down
[14] = S. cerevisiae growth modulation with rapamycin, primary screen, strain BY4716, OD600, 96 h (AID 1091); details: higher = more signal, called active from +8 up or from −8 down; also: test concentration not given here
[15] = target: Torsin-1A-interacting protein 2 (Homo sapiens) (UniProt Q8NFQ8); assay: LULL1 binders on small-molecule microarray, primary screen, cell lysate, human LULL1 lysate, 635/667 nm fluorescence (AID 1092); details: hLULL1 lysate binding, 635 nm fluorescence, higher = more signal;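 also: probe is lysate of COS7 cells overexpressing human LULL1; score merges per-feature 667 nm fluorescence with signal-to-noise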
[16] = E. coli growth modulation, two-sided OD650, primary screen, E. coli filamentation project, strain DRC41, 24 h (AID 1093); details: OD650, 24 h, higher = more signal, called active from +8 up or from −8 down;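 also: MC1000 strain lacking acrAB efflux and sulA so SOS filamentation is blocked; test concentration not given here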
[17] = small-molecule microarray binders of probe aLefty2, primary screen, biochemical, biotinylated probe, 635/667 nm fluorescence (AID 1094); details: higher = more signal;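 also: score merges spot fluorescence near 667 nm with spot signal-to-noise ratio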
[18] = test system: Noggin (protein binding on small-molecule microarray); assay: Noggin binders on small-molecule microarray, primary screen, biochemical, 635/667 nm fluorescence (AID 1095); details: 635 nm fluorescence, higher = more signal;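 also: score merges 667 nm feature fluorescence with signal to noise over triplicate slides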
[19] = target: Neurogenic locus notch homolog protein 3 (Homo sapiens) (UniProt Q9UM47); assay: NOTCH3 binders on small-molecule microarray, primary screen, biochemical, 635/667 nm fluorescence (AID 1096); details: NOTCH3 binding, 635 nm fluorescence, higher = more signal
[20] = small-molecule microarray binders of probe aEGFR, primary screen, biochemical, biotinylated probe, 635/667 nm fluorescence (AID 1097); details: higher = more signal;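 also: probe is a biotinylated anti-EGFR antibody binding compounds printed on slides; score combines fluorescence near 667 nm and signal to noise of each spot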

Chain of Neurogenic locus notch homolog protein 2 (Homo sapiens) (Q04721 whole entry, looked up, canonical isoform): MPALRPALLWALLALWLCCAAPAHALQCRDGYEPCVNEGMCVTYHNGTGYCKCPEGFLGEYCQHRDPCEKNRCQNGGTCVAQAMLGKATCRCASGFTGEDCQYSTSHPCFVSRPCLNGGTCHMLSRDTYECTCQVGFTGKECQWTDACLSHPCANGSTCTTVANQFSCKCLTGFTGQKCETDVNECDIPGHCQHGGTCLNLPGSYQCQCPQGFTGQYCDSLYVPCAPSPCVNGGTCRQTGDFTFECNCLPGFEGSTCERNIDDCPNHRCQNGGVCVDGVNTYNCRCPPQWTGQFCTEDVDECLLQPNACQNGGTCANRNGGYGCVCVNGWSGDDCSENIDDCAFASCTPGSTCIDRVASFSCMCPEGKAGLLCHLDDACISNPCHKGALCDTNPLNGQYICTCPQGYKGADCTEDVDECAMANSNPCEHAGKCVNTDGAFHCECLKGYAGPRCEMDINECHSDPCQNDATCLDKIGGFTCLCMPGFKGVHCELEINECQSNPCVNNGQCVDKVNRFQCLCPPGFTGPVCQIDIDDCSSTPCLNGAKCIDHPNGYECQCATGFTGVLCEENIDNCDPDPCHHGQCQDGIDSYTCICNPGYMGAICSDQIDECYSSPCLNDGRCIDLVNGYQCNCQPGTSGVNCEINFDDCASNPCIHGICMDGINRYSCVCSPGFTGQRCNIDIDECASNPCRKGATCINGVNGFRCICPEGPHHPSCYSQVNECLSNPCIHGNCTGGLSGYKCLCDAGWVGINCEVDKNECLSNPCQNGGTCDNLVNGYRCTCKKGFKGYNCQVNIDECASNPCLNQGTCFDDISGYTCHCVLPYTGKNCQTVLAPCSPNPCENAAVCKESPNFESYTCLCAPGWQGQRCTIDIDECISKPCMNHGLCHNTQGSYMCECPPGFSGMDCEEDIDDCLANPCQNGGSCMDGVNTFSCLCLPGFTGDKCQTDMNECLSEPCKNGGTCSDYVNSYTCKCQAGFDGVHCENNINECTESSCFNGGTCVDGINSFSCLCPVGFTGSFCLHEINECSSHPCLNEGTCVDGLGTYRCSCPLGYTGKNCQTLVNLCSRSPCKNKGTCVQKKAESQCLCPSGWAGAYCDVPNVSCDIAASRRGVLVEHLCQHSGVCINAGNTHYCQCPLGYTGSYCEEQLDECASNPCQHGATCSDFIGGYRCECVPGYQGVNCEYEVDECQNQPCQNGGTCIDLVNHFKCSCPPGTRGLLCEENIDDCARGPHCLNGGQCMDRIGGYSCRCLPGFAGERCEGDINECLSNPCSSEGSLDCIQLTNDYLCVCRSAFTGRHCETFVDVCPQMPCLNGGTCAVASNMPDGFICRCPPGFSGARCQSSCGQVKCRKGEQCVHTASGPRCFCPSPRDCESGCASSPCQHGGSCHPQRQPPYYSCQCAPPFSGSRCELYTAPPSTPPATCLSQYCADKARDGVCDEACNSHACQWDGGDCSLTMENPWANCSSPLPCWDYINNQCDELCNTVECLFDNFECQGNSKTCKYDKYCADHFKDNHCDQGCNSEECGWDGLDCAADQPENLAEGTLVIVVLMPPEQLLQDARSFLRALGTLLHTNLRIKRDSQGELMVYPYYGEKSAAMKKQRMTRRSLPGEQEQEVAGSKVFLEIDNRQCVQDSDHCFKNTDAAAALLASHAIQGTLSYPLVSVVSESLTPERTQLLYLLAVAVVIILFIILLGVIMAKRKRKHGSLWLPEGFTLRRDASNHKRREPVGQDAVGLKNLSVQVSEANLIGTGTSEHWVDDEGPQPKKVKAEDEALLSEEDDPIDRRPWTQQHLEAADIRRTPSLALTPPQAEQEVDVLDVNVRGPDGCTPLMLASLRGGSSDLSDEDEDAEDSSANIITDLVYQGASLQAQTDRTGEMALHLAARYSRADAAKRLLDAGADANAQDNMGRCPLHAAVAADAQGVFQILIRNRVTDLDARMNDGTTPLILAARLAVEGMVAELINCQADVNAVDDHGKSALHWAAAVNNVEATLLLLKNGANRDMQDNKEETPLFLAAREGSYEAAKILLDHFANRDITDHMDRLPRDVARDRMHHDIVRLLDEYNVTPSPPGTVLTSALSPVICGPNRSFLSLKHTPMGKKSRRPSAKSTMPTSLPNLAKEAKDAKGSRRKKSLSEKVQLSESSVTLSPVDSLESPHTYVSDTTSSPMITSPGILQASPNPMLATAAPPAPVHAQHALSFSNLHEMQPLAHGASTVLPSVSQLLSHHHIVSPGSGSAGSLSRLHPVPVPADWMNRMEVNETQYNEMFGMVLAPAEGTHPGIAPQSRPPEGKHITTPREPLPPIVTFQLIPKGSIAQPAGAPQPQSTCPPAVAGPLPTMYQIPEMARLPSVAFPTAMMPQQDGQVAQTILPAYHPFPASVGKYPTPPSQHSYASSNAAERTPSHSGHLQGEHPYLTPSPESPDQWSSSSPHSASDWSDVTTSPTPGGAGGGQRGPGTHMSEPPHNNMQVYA
Chain of Pro-neuregulin-1, membrane-bound isoform (Homo sapiens) (Q02297 whole entry, looked up, the tested form may be a part, canonical isoform): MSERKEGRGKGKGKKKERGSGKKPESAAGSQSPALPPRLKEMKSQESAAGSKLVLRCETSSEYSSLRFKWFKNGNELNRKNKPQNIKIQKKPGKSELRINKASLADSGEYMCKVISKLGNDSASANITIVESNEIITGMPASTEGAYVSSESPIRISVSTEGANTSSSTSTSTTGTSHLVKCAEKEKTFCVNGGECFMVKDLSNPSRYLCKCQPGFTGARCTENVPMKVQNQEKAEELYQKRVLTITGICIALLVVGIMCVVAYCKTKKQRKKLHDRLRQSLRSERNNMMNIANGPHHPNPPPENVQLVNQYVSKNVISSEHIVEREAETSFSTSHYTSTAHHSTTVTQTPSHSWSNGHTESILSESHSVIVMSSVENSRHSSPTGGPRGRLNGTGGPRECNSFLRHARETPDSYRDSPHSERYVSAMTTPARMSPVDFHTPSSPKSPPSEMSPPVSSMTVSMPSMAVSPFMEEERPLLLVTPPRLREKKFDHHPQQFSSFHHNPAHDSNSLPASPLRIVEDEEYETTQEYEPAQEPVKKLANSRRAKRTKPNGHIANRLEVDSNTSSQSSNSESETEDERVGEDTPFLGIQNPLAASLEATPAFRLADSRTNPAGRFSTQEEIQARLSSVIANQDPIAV
Chain of Torsin-1A-interacting protein 2 (Homo sapiens) (Q8NFQ8 whole entry, looked up): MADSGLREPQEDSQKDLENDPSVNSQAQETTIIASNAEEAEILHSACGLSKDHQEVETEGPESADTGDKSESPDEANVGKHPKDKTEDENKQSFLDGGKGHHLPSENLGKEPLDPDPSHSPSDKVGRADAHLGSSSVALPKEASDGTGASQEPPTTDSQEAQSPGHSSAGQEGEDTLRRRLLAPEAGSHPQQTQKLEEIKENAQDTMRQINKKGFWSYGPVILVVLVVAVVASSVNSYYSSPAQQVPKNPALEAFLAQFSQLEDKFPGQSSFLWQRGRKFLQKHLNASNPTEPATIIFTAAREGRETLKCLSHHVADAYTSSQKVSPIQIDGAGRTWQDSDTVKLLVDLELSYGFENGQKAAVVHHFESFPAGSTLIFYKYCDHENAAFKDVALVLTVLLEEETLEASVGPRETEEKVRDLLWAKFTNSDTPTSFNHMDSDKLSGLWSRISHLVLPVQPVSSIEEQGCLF

| Compound | composite z-score [1] | composite z-score [2] | composite z-score [3] | composite z-score [4] | composite z-score [5] | composite z-score [6] | composite z-score [7] | z-score [8] | composite z-score [9] | composite z-score [10] | composite z-score [11] | z-score [12] | z-score [13] | z-score [14] | composite z-score [15] | z-score [16] | composite z-score [17] | composite z-score [18] | composite z-score [19] | composite z-score [20] |
| --- | --- | --- | --- | --- | --- | --- | --- | --- | --- | --- | --- | --- | --- | --- | --- | --- | --- | --- | --- | --- |
| C=CCC(OC(C)=O)[C@@H]1[C@@H](N(Cc2ccc(-c3cccc(C(F)(F)F)c3)o2)C(=O)c2ccc(C)cc2)c2cc(OCCCO)ccc2N1C(=O)c1ccc(-c2ccccc2)cc1 (stereo not given in full) | -0.322 | -0.179 | -0.129 | 0.265 | 0.0105 | -0.416 | -0.515 | 0.887 (inactive) | 0.137 | -0.214 | 0.0003 | 0.0652 (inactive) | -1.07 (inactive) | 0.271 (inactive) | 0.476 | 1.03 (inactive) | -0.194 | 0.507 | 0.46 | -0.139 |
| COc1ccc(CCNC(=O)[C@@]2(Sc3ccc(C)cc3)CC(=O)N(Cc3ccccc3Cl)[C@@H]2c2ccc(CO)cc2I)cc1 | 0.91 | -0.548 | -0.105 | 0.0404 | -1.02 | 1.2 | 0.883 | -2.03 (inactive) | -0.299 | 0.0695 | 1.26 | -1.62 (inactive) | -3.24 (inactive) | 1.72 (inactive) | 1.8 | 0.68 (inactive) | 0.0349 | -0.284 | -0.788 | -0.185 |
| CCOC(=O)C[C@H]1[C@H](OC(=O)c2ccc(-c3ccccc3)cc2)[C@@H](NC(=O)c2ccc3ccccc3c2)c2cc(OCCCO)ccc2N1C(=O)Cc1ccc(OC)cc1 | -0.325 | 0.228 | 0.0325 | 0.0493 | 0.425 | 0.15 | -0.733 | 1.21 (inactive) | 0.628 | -0.134 | 0.265 | -1.32 (inactive) | 0.636 (inactive) | -0.115 (inactive) | 0.948 | 0.0672 (inactive) | -0.124 | -0.205 | -0.209 | -0.128 |
| O=C1OCCC=C[C@H]2OC34C=CCN(Cc5ccccc5)C(=O)[C@H]3N(CCCCCO)C(=O)[C@@H]4C12 (stereo not given in full) | -0.557 | 1.4 | -0.175 | -0.436 | -0.765 | 1.92 | 1.63 | -0.781 (inactive) | 0.0164 | -0.35 | 0.878 | 1.5 (inactive) | -0.0407 (inactive) | -0.188 (inactive) | 3.74 | 1.42 (inactive) | -0.171 | -0.748 | -0.483 | -0.252 |
| COc1ccc([Si](C)(C)[C@@H]2[C@@H](CC(=O)N3CCC[C@H]3CO)O[C@]3(C(=O)N(C)c4c(Br)cc(C)cc43)[C@H]2C)cc1 | -0.438 | 0.264 | -0.105 | 0.113 | 1.04 | 0.776 | 0.9 | -1.53 (inactive) | 0.219 | -0.0427 | 1.32 | -1.69 (inactive) | -0.328 (inactive) | -0.827 (inactive) | 2.52 | -0.861 (inactive) | -0.0657 | 0.804 | 0.93 | -0.0831 |
| NC(=O)NCC#Cc1ccc2c(c1)[C@]1(C(=O)N2)[C@H](C(=O)NC[C@H](O)c2ccccc2)[C@H]2C(=O)O[C@H](c3ccccc3)[C@H](c3ccccc3)N2[C@@H]1c1ccc(O)cc1 | -0.261 | 0.362 | 0.337 | 0.896 | 0.857 | 1.38 | 0.983 | 1.11 (inactive) | 0.077 | 0.356 | 1.39 | 1.94 (inactive) | 1.06 (inactive) | 3.72 (inactive) | 2.9 | -0.412 (inactive) | 0.138 | 1.27 | 1.13 | 0.151 |
| O=C1N(CCS(=O)(=O)c2ccccc2)Cc2ccccc2C[C@]12N=C(c1ccc(OCCCO)cc1)O[C@@H]2c1ccccc1 | 1.36 | 0.97 | 0.0901 | -0.0674 | 0.633 | 1.33 | 1.31 | -0.436 (inactive) | 0.607 | -0.27 | 1.54 | -0.452 (inactive) | 1.2 (inactive) | 4.94 (inactive) | 3.45 | 0.175 (inactive) | 0.366 | 1.2 | 1.05 | 0.177 |
| Cc1ccc(F)cc1S(=O)(=O)N[C@@H]1CCN(Cc2ccc(-c3ccccc3)cc2)C1 | 0.111 | 0.504 | -0.0894 | 1.04 | 0.332 | 0.0558 | 1.07 | -1.72 (inactive) | 0.204 | 0.107 | 0.126 | -26.5 (active) | -21.3 (active) | -4.06 (inactive) | 0.12 | -19.9 (active) | 0.144 | 0.713 | 0.481 | -0.0565 |
| COCCOC(=O)N1C(=O)[C@@]2(c3cc(C#CC4(O)CCCCCC4)ccc31)[C@H](C(=O)N1CCCCCCC1)[C@H]1C(=O)O[C@H](c3ccccc3)[C@H](c3ccccc3)N1[C@@H]2c1ccccc1OCCO | 2.49 | 0.859 | 0.249 | 0.298 | 1.25 | 1.17 | 1.28 | 0.25 (inactive) | 2.2 | 1.04 | 1.48 | 1.41 (inactive) | -1.07 (inactive) | 3.73 (inactive) | 3.22 | 0.431 (inactive) | 0.911 | 1.55 | 1.05 | 0.495 |
| COCCOC(=O)N1C(=O)[C@@]2(c3ccccc31)[C@H](c1ccc(O)cc1)N1[C@H](c3ccccc3)[C@H](c3ccccc3)OC(=O)[C@H]1[C@@H]2C(=O)N1CCc2cc(OC)c(OC)cc2C1 | 0.21 | 0.0749 | 0.0631 | 0.691 | 1.15 | 1.08 | 0.938 | -1.47 (inactive) | 1.05 | -0.179 | 1.54 | -1.36 (inactive) | 0.201 (inactive) | 1.3 (inactive) | 1.17 | -0.121 (inactive) | 0.0191 | 1.04 | 1.06 | 0.101 |
